DRD3 agonist – qHTS of D3 Dopamine Receptor Agonist: qHTS; D(3) dopamine receptor (Homo sapiens), P35462; D3R DiscoveRx beta-arrestin cells, luminescence, 90 min; max activation, %; 410,000 compounds, 0.58% hits; AID 652048, 2013; in the data active = max activation above about 30%; note: 0% is about no effect
Target sequence (P35462 whole entry, looked up): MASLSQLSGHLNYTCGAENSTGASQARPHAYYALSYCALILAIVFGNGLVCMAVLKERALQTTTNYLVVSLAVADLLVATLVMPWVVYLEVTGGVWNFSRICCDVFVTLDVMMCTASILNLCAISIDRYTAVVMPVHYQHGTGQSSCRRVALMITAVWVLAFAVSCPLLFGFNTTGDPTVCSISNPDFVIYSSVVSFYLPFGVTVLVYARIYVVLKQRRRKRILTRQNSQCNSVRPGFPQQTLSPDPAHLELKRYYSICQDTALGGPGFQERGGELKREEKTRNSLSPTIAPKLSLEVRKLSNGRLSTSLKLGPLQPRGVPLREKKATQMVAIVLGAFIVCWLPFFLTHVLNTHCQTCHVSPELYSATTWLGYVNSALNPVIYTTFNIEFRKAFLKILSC
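Cells at 1500/well, incubated overnight, then treated with pinned compounds (dopamine as control) for 90 min at 37 degrees C. DiscoveRx reagent added for 30 - 60 minutes at room temperature; luminescence read.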
KB-3-1 tox – qHTS assay for MDR1-selective chemotherapeutics: Primary screen using the parental adenocarcinoma cell KB-3-1. KB-3-1 viability, CellTiter-Glo ATP luminescence, 72 h. AID 1347075, 2019. 400,000 compounds, 1.4% hits. Potency, µM (titrated, usually from 46.1 µM), actives largely listed as cytotoxic; note: potency is the fitted concentration of half-maximal effect; % is set by controls: 0 for no effect and ±100 for the full control effect; nearly all actives have a fitted effect of over 60% in size
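Parental KB-3-1 adenocarcinoma cells in phenol-red-free DMEM with 10% FBS were pin-treated with compounds at several concentrations, incubated 72 h at 37 °C, and viability read by CellTiter-Glo luminescence; concentration-effect curves were fitted after normalization.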
KB-V1 cytotox – qHTS assay for MDR1-selective chemotherapeutics: Primary screen using the drug-selected MDR subline cells KB-V1; KB-V1 MDR cells viability, CellTiter-Glo, 72 h; Potency, µM (series often up to 46.1 µM), usual class: cytotoxic; 400,000 compounds, 3.4% hits; note: potency is the fitted concentration of half-maximal effect; % is set by controls: 0 for no effect and ±100 for the full control effect; nearly all actives have a fitted effect of over 60% in size
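KB-V1, DMEM (no phenol red) + 10% FBS; cpd pin-transferred, titration series; 72 h, 37 degrees C; CellTiter-Glo, luminescence. Data normalized, curve-fit.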
SW480 rerep – A quantitative high throughput screen for small molecules that induce DNA re-replication in SW480 colon adenocarcinoma cells; SW480 DNA re-replication, Hoechst DNA content imaging, 48 h; Potency, µM (titrated, usually from 46.1 µM), for inactives: at the top dose re-replication activation, usual class: activators; 340,000 compounds, 1.8% hits; note: potency is the fitted concentration of half-maximal effect; % of control where 0% means no effect; nearly all actives have a fitted effect of over 55% in size
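SW480 cells exposed to compounds for 48 hr at 37 C, 5% CO2, then Hoechst-stained 40 min. Nuclear DNA content imaged by fluorescence scanning (405 nm excitation, 500-530 nm emission); re-replication scored as increased high-intensity nuclei.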
MCF10A rereplic – A quantitative high throughput screen for small molecules that induce DNA re-replication in MCF 10a normal breast cells. MCF 10A DNA re-replication, Hoechst nuclear intensity, 48 h. Potency, µM (highest dose often 46.1 µM), inactives show at the highest dose activity, positive = re-replication, actives largely listed as activators. 350,000 compounds, 2.9% hits. AID 624296, 2012; note: potency is the fitted concentration of half-maximal effect; % of control where 0% means no effect; nearly all actives have a fitted effect of over 50% in size
D3 antag – qHTS of D3 Dopamine Receptor Antagonist: qHTS; D(3) dopamine receptor (Homo sapiens), P35462; 360,000 compounds, 2.5% hits; max response, negative = inhibition, %; AID 652054, 2013; D3R cells, DiscoveRx beta-arrestin luminescence, antagonist mode; hits give low values; in the data active = max response below about -50%; inconclusive = no clear call, values can overlap the other calls; note: % is set by controls: 0 for no effect and ±100 for the full control effect
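Cells expressing the human receptor were seeded at 1500 cells/well, incubated overnight at 37 degrees C in 5% CO2, then exposed to library compounds with dopamine controls for 90 minutes at 37 degrees C before luminescent detection.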
* marks the source's active call; other numbers are inactive results; i = inactive; u = inconclusive; x = no result given; ! = not confirmed by another sample. A selection: hits, their analogues and other compounds. The true share with any hit is near 8.9%. Unless noted, calls come from the whole dose curve; as a rule, active = well fitted curve in the direction sought with a large enough effect; inconclusive = small, poorly fitted or top-dose-only effect, or another doubt; inactive = no such curve, though single readings can be large; an effect the other way counts as inactive or inconclusive.

SMILES	DRD3 agonist	KB-3-1 tox	KB-V1 cytotox	SW480 rerep	MCF10A rereplic	D3 antag
CCCc1noc2c1/C(=N\O)CC(c1ccccc1)C2 (configuration not stated)	6	i	i	-5%	u	11
CCc1cccc2c(C(O)(c3c[nH]c4c(CC)cccc34)c3c[nH]c4c(CC)cccc34)c[nH]c12	x	i	i	x	x	x
COc1ccc(-c2noc(CSCC(=O)Nc3cc(OC)c(OC)c(OC)c3)n2)cc1OC	0	x	x	x	x	x
Oc1[nH]c2c(Cl)cc(Cl)cc2c1N=NC(=S)NCC1CCCO1 (configuration not stated)	11	5.8µM*	u	3%	17%	7
COc1ccc(CNc2ncnc3cc(Cl)ccc23)cc1OC	7	u	21µM*	-5%	18%	0
CCC(=O)Nc1sc2c(c1C(=O)Nc1ccccc1C)CCC(C)C2 (configuration not stated)	0	i	i	x	x	x
FC(F)C(F)(F)Oc1cccc(Nc2nccn3c(-c4ccc5ccccc5c4)cnc23)c1	3	u	10µM*	x	x	15
O=C(CNC(=O)Cn1cnc2sc3c(c2c1=O)CCCC3)NCc1ccccn1	3	i	i	1%	-3%	16
Nc1nonc1C(=O)NCCNCc1cccc(Cl)c1Cl	-17	i	i	x	x	x
COc1ccc(N2C(=O)CSC23C(=O)N(CC(=O)Nc2ccccc2F)c2ccccc23)cc1 (configuration not stated)	-3	i	u	x	x	x
CCCc1c(-c2ccc(Cl)cc2)ncn1Cc1ccccc1OC	7	16µM*	18µM*	x	x	5
NCC(c1ccccc1)(c1ccccc1)c1ccccc1	-8	u	21µM*	u	18%	-7
O=C(O)C1CC=CCC1C(=O)N1CCN(c2nc(-c3ccccc3Cl)c3cc(Br)ccc3n2)CC1 (configuration not stated)	-7	i	i	18µM*	23µM*	u
CC12CCC(C/C1=N\N=C1\NC(=O)/C(=C\c3cccc(Br)c3)S1)C2(C)C (configuration not stated)	2	i	u	11%	18µM*	9
Cn1cc(CN2CCC(n3nccc3NC(=O)c3ccccc3Cl)CC2)cn1	0	i	u	-19%	2%	5
O=C(Cc1ccccc1)Nc1nnc(-c2ccncc2)s1	x	i	i	x	x	x
CN1CC(=O)N2C(c3cccc([N+](=O)[O-])c3)c3[nH]c4ccccc4c3C[C@H]2C1=O (some centres not stated)	-4	i	i	4%	u	-20
CC(C)n1ncc2c(C(=O)Nc3cccc(C#N)c3)cc(C3CC3)nc21	-6	u	i	-20%	23µM*	12
CS(=O)(=O)c1ccc(C(=O)OCC(=O)NC23CC4CC(CC(C4)C2)C3)cc1[N+](=O)[O-]	-11	i	i	u	4.1µM*	-58*
CC(CN1CCCCC1)OC(=O)C1c2ccccc2Oc2ccccc21 (configuration not stated)	-3	i	i	3%	7%	-63*
O=C(c1ccc(F)cc1)C1CCN(CCn2c(=O)[nH]c3ccccc3c2=O)CC1	-58	i	i	-15%	-1%	-51*
C[C@]12CCC(=O)C=C1CC[C@@H]1[C@@H]2[C@@H](O)C[C@]2(C=O)[C@@H](C(=O)CO)CC[C@@H]12	15	i	i	-62%	-10%	-6
O=C(N/N=C/c1ccc(Cl)cc1)c1cc2c(s1)-c1ccccc1CC2	7	21µM*	u	u	u	4
Cc1ccccc1OCCCC(=O)NCc1ccco1	2	i	i	3%	-7%	-123*
CCC(=O)Nc1cc(NC(=O)CSc2ncc(-c3ccc(F)cc3)n2Cc2ccco2)ccc1C	1	i	i	6%	u	-60*
SMILES	DRD3 agonist	KB-3-1 tox	KB-V1 cytotox	SW480 rerep	MCF10A rereplic	D3 antag
COc1ccc(-c2cc(C(=O)N3CCCC3)no2)cc1	-8	i	i	-1%	-5%	-1
Cc1ccc(C(=O)Nc2ccc3oc(-c4cc(Br)ccc4Cl)nc3c2)cc1	-4	i	i	x	x	x
CCCOc1ccc(/C=N/Nc2cccc([N+](=O)[O-])c2)c(O)c1	5	u	i	10%	u	-12
Cc1ccc(C)c(NC(=O)Cn2cc(S(=O)(=O)N3CCCC3)c(S(=O)(=O)N3CCCC3)c2)c1	5	u	i	x	x	x
O=C(CC1SC(=O)NC1=O)Oc1ccc(/C=N/NC(=O)c2ccccc2O)cc1 (configuration not stated)	4	i	i	-34%	-2%	-5
CCOc1cc(C(=O)Nc2cc3c(cc2N2CCCC2)n(C)c(=O)c(=O)n3C)cc(OCC)c1OCC	5	i	u	x	x	x
CCn1c(C)c(CS(=O)(=O)c2ccccc2)[nH]c1=O	-12	i	i	8.2µM*	7.3µM*	-71*
O=S(=O)(c1ccc(Cl)c(Cl)c1)c1snnc1-c1ccccc1	0	5.2µM*	u	1.3µM*	4.6µM*	u
COCCCNc1ncnc2c1sc1nc(-c3ccco3)c3c(c12)CC(C)(C)OC3	60*	i	u	-9%	5%	12
CCn1cc2nc(SCc3ccccc3F)n(Cc3ccc(C)cc3)c(=O)c2n1	-6	i	i	x	x	x
COc1ccc(CCNC(=O)CCCn2nc(C)c3sc4ccccc4c3c2=O)cc1OC	-18	x	x	x	x	x
Cc1cc(C)c(C(=O)CC(=O)c2ccccc2Cl)c(O)c1	-12	u	u	7%	u	-64*
Cc1cc(=O)n2nc(N3CCC(C(=O)Nc4ccc(Br)cc4F)CC3)sc2n1	7	i	i	x	x	x
COc1ccc(N2CCN(C(=O)c3ccc(SC)cc3OC)CC2)cc1	1	i	u	8%	-1%	11
CN(C(=O)Cn1cnc2onc(-c3ccc(F)cc3)c2c1=O)c1ccccc1Cl	-11	i	i	x	x	x
O=C(c1ccco1)N1CCN(c2nc(C3CC3)nc3c2nnn3Cc2ccccc2Cl)CC1	8	u	u	0%	10%	14
Oc1c(C(Nc2cccc(C(F)(F)F)c2)c2ccncc2)ccc2cccnc12 (configuration not stated)	7	i	u	12µM*	u	-54*
